Records with an inconclusive call do not appear. Active and inactive are the calls of the source. Unless noted, calls follow the shape of the full dose curve.
Tested on: not listed separately
Assay: qHTS for Inhibitors of the Functional Ribonucleoprotein Complex (vRNP) of Lymphocytic Choriomeningitis Arenaviruses (LCMV): Viability assay - alamar blue signal for LCMV Primary Screen (AID 1347085; calls by dose curve; tested in HEK293 reporter line; also: nearly all actives have a fitted effect of over 80% in size)
Conditions: alamar blue viability counter-screen, LCMV vRNP screen cells; series mostly up to 57.5 µM; activity change, negative = lower viability: at the top concentration
% is scaled to controls: 0 for no effect and ±100 for the full control effect; potency is read from the fitted curve at half-maximal effect.

Row | Compound | Potency | activity change, negative = lower viability
1 | CC(=O)Nc1nc(C)c(-c2ccc(Cl)c(S(=O)(=O)NCCO)c2)s1 | 0.685 µM (active) | 
2 | Cc1nc(C(N)=O)nc2ccccc12 |  | -2.54% (inactive)
3 | CC1(C)C2CC1[C@@](C)(O)[C@H](O)C2 (stereo partly drawn) |  | 10.6% (inactive)
4 | CC(=O)OC[C@H]1O[C@@H](O[C@H]2C[C@]3(C)C(C[C@@H](O)C4C([C@]5(C)CC[C@@H](C(C)(C)O)O5)CC[C@]43C)[C@@]3(C)CC[C@H](O)C(C)(C)C23)[C@H](O[C@@H]2O[C@@H](C)[C@H](O)[C@@H](O)[C@H]2O)[C@@H](O)[C@@H]1O (stereo partly drawn) |  | 4.75% (inactive)
5 | NC(C(=O)O)C1ON=C(Cl)C1O (stereo not drawn) |  | 11.2% (inactive)
6 | CC(C)=C[C@H]1C[C@H](C)[C@H]2CC[C@H](C)c3c(O[C@@H]4OC[C@@H](O)[C@H](O)C4O)c(O)c(C)c1c32 (stereo partly drawn) |  | 4.02% (inactive)
7 | CC1(C)C[C@H](O)[C@@]23C[C@@H](OC2=O)[C@]2(C)C(=CCC4[C@@]5(C)CC[C@H](O)C(C)(C)C5CC[C@]42C)[C@@H]3C1 (stereo partly drawn) |  | 22.8% (inactive)
8 | CC12CCC(=O)C=C1C(O)CC1C2CCC2(C)C1CCC2(O)C(=O)CO (stereo not drawn) |  | 3.12% (inactive)
9 | CNCC(=O)O |  | 9.74% (inactive)
10 | C=C[C@]1(C)C=C2C(=O)[C@@]3(O)OC(=O)[C@@]4(CCCC(C)(C)[C@H]34)[C@@]2(O)CC1 |  | 0.588% (inactive)
11 | CC(C)=CCc1c(O)cc(O)c2c1OC(c1ccc(O)cc1)CC2=O (stereo not drawn) |  | 6.51% (inactive)
12 | COc1cc2c(cc1OC)[C@H]1C(=O)c3ccc4c(c3O[C@H]1CO2)C[C@@H](C(C)(C)O)O4 |  | 10.1% (inactive)
13 | CC(C)COC(=O)c1ccccc1 |  | 4.46% [at 115 µM] (inactive)
14 | COc1ccc(-c2coc3cc(OC(C)=O)c(OC)cc3c2=O)cc1 |  | -6.19% (inactive)
15 | CC1=CC=C(C(C)C)CC1 |  | 7.86% [at 115 µM] (inactive)
16 | N#CC(c1ccc(O)cc1)N1CCCCC1 (stereo not drawn) |  | -4.14% (inactive)
17 | CC(=O)C1CCC2(O)C3CCC4=CC(=O)CCC4(C)C3CCC12C (stereo not drawn) |  | -31.2% (inactive)
18 | Cc1ccc(C(C)C)cc1O |  | 9.04% [at 115 µM] (inactive)
19 | CC(=Cc1ccccc1)C=C1SC(=S)N(CC(=O)O)C1=O |  | -0.659% (inactive)
20 | O=C1c2ccccc2C(=O)c2c(O)ccc(O)c21 |  | -12.7% (inactive)

Row | Compound | Potency | activity change, negative = lower viability
21 | O=C(/C=C/c1ccc(O)c(O)c1)O[C@@H]1C[C@](O)(C(=O)O)C[C@@H](O)[C@H]1O |  | 4.88% (inactive)
22 | Cc1cc2c(c(CO)c1CCO)C(=O)[C@@H](C)[C@@H]2O |  | 3.73% (inactive)
23 | COc1ccc(C(=O)OC2C[C@H]3CC[C@@H](C2)N3O)cc1OC (stereo partly drawn) |  | 11% (inactive)
24 | C=C1C[C@@]23CC4C5[C@@]6(C)C[C@H](O)C[C@@]57C2[C@H](O)[C@@H]1[C@H](O)[C@H]3[C@H]7N4C6 |  | -0.312% (inactive)
25 | C[C@@]12C[C@@]3(O)O[C@@H](O1)[C@]1(COC(=O)c4ccccc4)[C@@H]3C[C@@]12O[C@@H]1O[C@H](CO)[C@@H](O)[C@H](O)[C@@H]1O |  | 9.89% (inactive)
26 | CC1(C)CCC[C@@]2(C)CC=C(C(=O)O)[C@@H]3C[C@]312 |  | 7.63% (inactive)
27 | COC(=O)c1c(C)cc(O)c(C=O)c1O |  | 15.6% (inactive)
28 | CCCCC/C=C\C/C=C\C[C@H](O)/C=C/C=C\CCCC(=O)O |  | 7.12% [at 0.757 µM] (inactive)
29 | CC1=C2C(=O)C3C(CC=C4CC(O)CCC43C)C2CCC12OC1CC(C)CNC1C2C (stereo not drawn) |  | 9.4% (inactive)
30 | C=CCc1c(OC)ccc2ccc(=O)oc12 |  | 1.47% (inactive)
31 | O=c1cc(CCc2ccccc2)oc2cccc(O)c12 |  | 15.1% (inactive)
32 | COC(=O)C1=COC(O[C@H]2OC(CO)[C@H](O)C(O)C2O)[C@H]2C1C(=O)C[C@@H]2C (stereo partly drawn) |  | -3.05% (inactive)
33 | COc1cc2c(c(OC)c1CC=C(C)C)C[C@H](c1ccc(O)cc1O)CO2 |  | 19% (inactive)
34 | CC(C)NC(=O)NCCCCCCS(C)=O (stereo not drawn) |  | 13.3% (inactive)
35 | CCCCCCCCCC(=O)OCC |  | -94.4% [at 115 µM] (inactive)
36 | CC(=O)OC[C@]12CCC(C)=C[C@H]1O[C@@H]1[C@H](O)[C@@H](OC(C)=O)[C@@]2(C)[C@]12CO2 |  | -152% (inactive)
37 | CCCCCCCCOC(C)=O |  | 12.6% [at 115 µM] (inactive)
38 | C#CCCCCCCCCCCCc1ccco1 |  | -1.34% (inactive)
39 | FC(F)c1nc2ccccc2n1-c1nc(N2CCOCC2)nc(N2CCOCC2)n1 | 13.7 µM (active) | 

Target: Nucleoprotein (Lymphocytic choriomeningitis virus (strain Armstrong)) (UniProt P09992)
Sequence (P09992 whole entry, looked up): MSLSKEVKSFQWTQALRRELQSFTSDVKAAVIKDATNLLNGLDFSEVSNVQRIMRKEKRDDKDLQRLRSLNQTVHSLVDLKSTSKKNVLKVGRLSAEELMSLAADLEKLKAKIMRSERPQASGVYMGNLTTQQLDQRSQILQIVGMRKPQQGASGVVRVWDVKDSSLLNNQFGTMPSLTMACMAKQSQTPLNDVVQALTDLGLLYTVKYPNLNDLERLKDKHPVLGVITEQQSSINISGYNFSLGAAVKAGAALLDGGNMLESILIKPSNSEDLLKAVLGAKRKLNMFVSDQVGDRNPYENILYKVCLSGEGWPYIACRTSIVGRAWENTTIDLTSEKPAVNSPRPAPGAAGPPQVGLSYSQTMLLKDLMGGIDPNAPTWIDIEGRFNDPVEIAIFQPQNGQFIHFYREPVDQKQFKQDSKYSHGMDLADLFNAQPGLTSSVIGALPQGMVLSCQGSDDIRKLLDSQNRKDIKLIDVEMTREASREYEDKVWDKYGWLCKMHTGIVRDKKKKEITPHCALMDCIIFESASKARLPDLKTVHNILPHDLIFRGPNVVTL
Assay: qHTS for Inhibitors of the Functional Ribonucleoprotein Complex (vRNP) of Lymphocytic Choriomeningitis Arenaviruses (LCMV): LCMV Primary Screen - GLuc reporter signal (AID 1347086); also: nearly all actives have a fitted effect of over 70% in size
Conditions: LCMV minigenome vRNP cell assay, Gaussia luciferase reporter; series mostly up to 57.5 µM; activity change, negative = inhibition: at the top concentration

Row | Compound | Potency | activity change, negative = inhibition
40 | CC(=O)Nc1nc(C)c(-c2ccc(Cl)c(S(=O)(=O)NCCO)c2)s1 | 0.544 µM (active) | 
41 | Cc1nc(C(N)=O)nc2ccccc12 |  | 4.05% (inactive)
42 | CC1(C)C2CC1[C@@](C)(O)[C@H](O)C2 (stereo partly drawn) |  | 7.47% (inactive)
43 | CC(=O)OC[C@H]1O[C@@H](O[C@H]2C[C@]3(C)C(C[C@@H](O)C4C([C@]5(C)CC[C@@H](C(C)(C)O)O5)CC[C@]43C)[C@@]3(C)CC[C@H](O)C(C)(C)C23)[C@H](O[C@@H]2O[C@@H](C)[C@H](O)[C@@H](O)[C@H]2O)[C@@H](O)[C@@H]1O (stereo partly drawn) |  | 7.97% (inactive)
44 | NC(C(=O)O)C1ON=C(Cl)C1O (stereo not drawn) |  | 2.52% (inactive)
45 | CC(C)=C[C@H]1C[C@H](C)[C@H]2CC[C@H](C)c3c(O[C@@H]4OC[C@@H](O)[C@H](O)C4O)c(O)c(C)c1c32 (stereo partly drawn) |  | 8.08% (inactive)
46 | CC1(C)C[C@H](O)[C@@]23C[C@@H](OC2=O)[C@]2(C)C(=CCC4[C@@]5(C)CC[C@H](O)C(C)(C)C5CC[C@]42C)[C@@H]3C1 (stereo partly drawn) |  | 30% (inactive)
47 | CC12CCC(=O)C=C1C(O)CC1C2CCC2(C)C1CCC2(O)C(=O)CO (stereo not drawn) |  | 12.7% (inactive)
48 | CNCC(=O)O |  | 18.2% (inactive)
49 | C=C[C@]1(C)C=C2C(=O)[C@@]3(O)OC(=O)[C@@]4(CCCC(C)(C)[C@H]34)[C@@]2(O)CC1 |  | -29.2% (inactive)
50 | CC(C)=CCc1c(O)cc(O)c2c1OC(c1ccc(O)cc1)CC2=O (stereo not drawn) |  | 10.4% (inactive)
51 | COc1cc2c(cc1OC)[C@H]1C(=O)c3ccc4c(c3O[C@H]1CO2)C[C@@H](C(C)(C)O)O4 |  | -5.26% (inactive)
52 | CC(C)COC(=O)c1ccccc1 |  | 3.63% [at 115 µM] (inactive)
53 | COc1ccc(-c2coc3cc(OC(C)=O)c(OC)cc3c2=O)cc1 |  | -5.95% (inactive)
54 | CC1=CC=C(C(C)C)CC1 |  | 1.41% [at 115 µM] (inactive)
55 | N#CC(c1ccc(O)cc1)N1CCCCC1 (stereo not drawn) |  | 9.92% (inactive)
56 | CC(=O)C1CCC2(O)C3CCC4=CC(=O)CCC4(C)C3CCC12C (stereo not drawn) |  | -16.4% (inactive)
57 | Cc1ccc(C(C)C)cc1O |  | 2.11% [at 115 µM] (inactive)
58 | CC(=Cc1ccccc1)C=C1SC(=S)N(CC(=O)O)C1=O |  | 5.44% (inactive)
59 | O=C1c2ccccc2C(=O)c2c(O)ccc(O)c21 |  | -18.6% (inactive)

Row | Compound | Potency | activity change, negative = inhibition
60 | O=C(/C=C/c1ccc(O)c(O)c1)O[C@@H]1C[C@](O)(C(=O)O)C[C@@H](O)[C@H]1O |  | 20.6% (inactive)
61 | Cc1cc2c(c(CO)c1CCO)C(=O)[C@@H](C)[C@@H]2O |  | 10.8% (inactive)
62 | COc1ccc(C(=O)OC2C[C@H]3CC[C@@H](C2)N3O)cc1OC (stereo partly drawn) |  | -2.27% (inactive)
63 | C=C1C[C@@]23CC4C5[C@@]6(C)C[C@H](O)C[C@@]57C2[C@H](O)[C@@H]1[C@H](O)[C@H]3[C@H]7N4C6 |  | 0.981% (inactive)
64 | C[C@@]12C[C@@]3(O)O[C@@H](O1)[C@]1(COC(=O)c4ccccc4)[C@@H]3C[C@@]12O[C@@H]1O[C@H](CO)[C@@H](O)[C@H](O)[C@@H]1O |  | 27.5% (inactive)
65 | CC1(C)CCC[C@@]2(C)CC=C(C(=O)O)[C@@H]3C[C@]312 |  | -1.39% (inactive)
66 | COC(=O)c1c(C)cc(O)c(C=O)c1O |  | 11% (inactive)
67 | CCCCC/C=C\C/C=C\C[C@H](O)/C=C/C=C\CCCC(=O)O |  | 11.5% [at 0.757 µM] (inactive)
68 | CC1=C2C(=O)C3C(CC=C4CC(O)CCC43C)C2CCC12OC1CC(C)CNC1C2C (stereo not drawn) |  | -3.23% (inactive)
69 | C=CCc1c(OC)ccc2ccc(=O)oc12 |  | 17.7% (inactive)
70 | O=c1cc(CCc2ccccc2)oc2cccc(O)c12 |  | 38.2% (inactive)
71 | COC(=O)C1=COC(O[C@H]2OC(CO)[C@H](O)C(O)C2O)[C@H]2C1C(=O)C[C@@H]2C (stereo partly drawn) |  | -0.522% (inactive)
72 | COc1cc2c(c(OC)c1CC=C(C)C)C[C@H](c1ccc(O)cc1O)CO2 |  | 19.2% (inactive)
73 | CC(C)NC(=O)NCCCCCCS(C)=O (stereo not drawn) |  | 22.6% (inactive)
74 | CCCCCCCCCC(=O)OCC |  | -58.4% [at 115 µM] (inactive)
75 | CC(=O)OC[C@]12CCC(C)=C[C@H]1O[C@@H]1[C@H](O)[C@@H](OC(C)=O)[C@@]2(C)[C@]12CO2 |  | -105% (inactive)
76 | CCCCCCCCOC(C)=O |  | 9.68% [at 115 µM] (inactive)
77 | C#CCCCCCCCCCCCc1ccco1 |  | 4.76% (inactive)
78 | FC(F)c1nc2ccccc2n1-c1nc(N2CCOCC2)nc(N2CCOCC2)n1 | 19.3 µM (active) | 
